The source of these data is PubChem BioAssay AID651821 (The Scripps Research Institute Molecular Screening Center, 2012).

In all, about 370,000 compounds went through this assay and about 4,700 (1.3%) were called active. This excerpt belongs to a sample that is enriched for actives. Unmarked numbers belong to inactive results.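 Rule for the calls: active = inhibition above the plate cutoff, the mean of all test compounds on that plate plus 3 SD (cut at about 35% in these data); inactive = the rest.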

This assay is described as follows: binders of r(CAG) RNA repeats, primary screen, biochemical, fluorescence (AID 651821).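 Note: 0% = DMSO alone and 100% = 100 µM mitoxantrone as full dye displacement; higher means more dye released from RNA so lower well fluorescence.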 The note with it: r(CAG) RNA repeat, TO-PRO-1 dye displacement fluorescence; at 3 µM; hits give high values.
In the case of `C=C(C)C#CC(Cc1ccccc1)N(CC1CC1)/C(N)=N/C(=O)OCc1ccccc1` (configuration not stated), the inhibition was 0.56%. For `CCOC(=O)[C@]12CCCCC/C=C\1N(Cc1ccc(OC)cc1)C(=O)[C@H]2CC(=O)NCc1ccc(C)o1` the value was 3.94%; for `CC(=O)c1cc(-c2ccc3ccccc3c2)c(=O)n2c1CCC2`, 5.03%; for `CCOC(=O)N1C(=O)C[C@](Sc2ccc(C)cc2)(C(=O)OC)[C@H]1c1ccccc1`, -2.71%. Take `Cc1cc(N2C(=O)C(O)=C(C(=O)c3ccc(C)o3)C2c2ccc(OCc3ccccc3)cc2)no1` (configuration not stated): the inhibition is 49.3% (active). With `CN(C)CCCCCN(C)Cc1cc2ccccc2o1`, the inhibition is -1.3%. The same measure for `O=C(NCC1CCCO1)/C(=C/c1ccc(Cl)cc1)NC(=O)c1ccccc1` (configuration not stated): -2.17%. For `Cc1cc(/C=C2/C(=N)N3C(=NC2=O)SN=C3S(C)(=O)=O)c(C)n1-c1ccccc1` the value was 58.3% (active); for `CC(=O)C1=C(C)N(Cc2ccc(Cl)cc2)C(=S)NC1c1ccc(F)cc1` (configuration not stated), 5.48%; for `CCOC(=O)[C@]12CCCC3=C1N(CCC3)C(=O)[C@@H](CC(=O)NCC13CC4CC(CC(C4)C1)C3)C2`, -1.58%. On to `C#CCN([C@H](C(=O)OC)C(C)CC)S(=O)(=O)c1ccccc1Br` (some centres not stated), for which the inhibition was -1.79%. As for `CCOc1ccc(-c2n[nH]c(=S)n2/N=C/c2cc3c(cc2[N+](=O)[O-])OCO3)cc1`, the inhibition was 4.13%.

As to `Cc1cccc(NC(=O)c2cc3c(C)nn(-c4ccccc4)c3s2)c1`, the inhibition is 11.1%. The same measure for `C=CCN1[C@H](CC(C)C)COc2cccc(N3CCCC3)c2S1(=O)=O`: 8.14%; for `CC(=O)NC(c1ccccc1)c1nc(-c2cccc(C(C)C)c2)cs1` (configuration not stated): 0.86%. The same measure for `C=CCSc1nnc2c(n1)-c1cccc3cccc-2c13`: 7.81%; for `COc1ccc(C(=O)OCCN(C)C2CN(Cc3cn(Cc4cccc(C)c4)nn3)S(=O)(=O)C2)cc1OC` (configuration not stated): 0.03%.

As to `COC(=O)c1ccc(CN2C(=O)[C@]3(OCCC=C[C@H]3C)c3c(Br)cccc32)cc1`, the inhibition was 0.13%. The same measure for `Cc1cc(=O)oc2c3c(cc(OCC(=O)N[C@H](C(=O)O)c4ccccc4)c12)OC(C)(C)CC3`: 33.1%; for `COc1ccc(CNS(=O)(=O)c2cc(Br)ccc2Br)cc1`: 2.67%; for `CC(=O)Nc1ccc(C(=O)Nc2nc(-c3cc(C)n(Cc4ccccc4)c3C)cs2)cc1`: 51.7% (active). The same measure for `Cc1nnc(SC(C(=O)c2ccccc2)c2ccccc2)[nH]c1=O` (configuration not stated): 4.12%.

Take `Cc1cc(Br)cn2c(Cc3cccc(F)c3)c(-c3cccc(Br)c3)nc12`: the inhibition was 48.4% (active). With `CCOC(=O)[C@]12CCCC3=C1N(CCC3)C(=O)[C@@H](CC(=O)N1CCSCC1)C2`, the inhibition was -0.18%.

`C[C@H](CO)N1C[C@H](C)[C@@H](CN(C)C(=O)Nc2ccccc2F)OCc2cn(nn2)CCCC1=O`: the inhibition was 0.24%.

Consider `Cc1oc2c(F)c(F)c(F)c(F)c2c1S(=O)(=O)Nc1cccc(C(F)(F)F)c1`, for which the inhibition was 53.7% (active). Take `CCOC(=O)c1ccc(N/C(=N/S(=O)(=O)c2ccccc2)c2ccccc2)cc1`: the inhibition was 0.82%. For `CCC(=O)Nc1ccc2c(c1)C(=O)N(C)[C@@H]1CC[C@@H](CC(=O)NCCc3ccccc3)O[C@H]1CO2` the value was 0.85%. For `C[C@H]1[C@H](c2ccccc2)Oc2cc(Br)ccc2S(=O)(=O)N1Cc1cccc(F)c1` the value was 3.74%.

Turning to `O=C(CCl)NC1CCCCN(Cc2cccc(C(F)(F)F)c2)C1=O` (configuration not stated), the inhibition is 1.48%.

Consider `Cc1ccc(C)c(NC(=O)CCS(=O)(=O)c2ccccc2)c1`, for which the inhibition is 5.79%.

`CCOC(=O)CNC(=O)N(C)[C@H]1C[C@H]2c3[nH]c4c(-c5ccc6c(c5)OCO6)cccc4c3CCN2C(=O)[C@H]1[C@H](C)O`: the inhibition is 9.34%.

For `CCc1nnc(NC(=O)CSc2nnnn2-c2cccc(C(C)=O)c2)s1`, the inhibition was -0.71%. For `COc1ccc(C(C)(NC(C)=O)c2nc(-c3ccc(S(C)(=O)=O)cc3)cs2)cc1` (configuration not stated) the value was -0.32%.

As for `CCc1ccc(-n2c(=S)sc3c(=O)n(-c4ccccc4OC)c(=S)[nH]c32)cc1`, the inhibition was 9%.

In the case of `O=C(NS(=O)(=O)c1cccs1)[C@H]1O[C@@H](n2ccc(=O)[nH]c2=O)[C@H](O)[C@@H]1O`, the inhibition is 1.16%. For `O=C(CCC1CCN(C(=O)c2cccc(Cl)c2F)CC1)Nc1ccccc1` the value was -5.06%. The same measure for `C=CCN1C(=O)[C@@H](CC(=O)N2CCN(C(=O)c3ccco3)CC2)[C@]2(C(=O)OC)CCCCC=C12`: 7.73%; for `O=C(CSc1nnc(-c2cccs2)n1Cc1ccco1)c1ccc2c(c1)OCO2`: 2.71%; for `COc1ccc(Cl)cc1NC(=O)COC(=O)C(CC(C)C)N1C(=O)C2CC=CCC2C1=O` (configuration not stated): -0.39%. For `COc1cc(SC#N)ccc1N=Cc1c(C)[nH]n(-c2ccc(C)cc2)c1=O` the value was 6.39%; for `Cc1cccc(C(=O)NC(=S)N2CCN(c3ccc([N+](=O)[O-])cc3)CC2)c1`, 1.75%. Turning to `COP(=O)(O)CNC(=O)OCc1ccccc1`, the inhibition was 3.7%. As to `COc1ccc2c(c1)N(C)/C(=C1/SC(=S)N(NC(C)=O)C1=O)S2`, the inhibition is 5.15%. As to `Cc1ccc(-c2nnc(SCC(=O)Nc3ccc(Oc4ccccc4)cc3)n2Cc2ccco2)cc1`, the inhibition was 10.4%. For `COc1cc(/C=C/C(=O)O)cc(S(=O)(=O)Nc2ccccc2SC)c1OC` the value was 8.56%; for `COc1cc(OC)c(S(=O)(=O)Nc2ccccc2C(=O)O)cc1S(=O)(=O)Nc1ccccc1C(=O)O`, 63.4% (active); for `O=C(C(=O)N1CCC(CNC(=O)c2cccnc2Cl)CC1)c1cccs1`, 2.4%.

As for `CCOC(=O)Cc1csc(SCC(=O)NC(C)C23CC4CC(CC(C4)C2)C3)n1` (configuration not stated), the inhibition was -11.4%. The same measure for `O=C(CCn1nnc2ccccc2c1=O)N[C@@H](Cc1c[nH]c2ccccc12)C(=O)O`: 2.19%; for `O=C(CSc1nnc(-c2ccccn2)n1-c1ccccc1)Nc1ccc2cn[nH]c2c1`: 3.05%; for `COC(=O)c1ccc(COc2ccc(/C=C/C(=O)c3ccc(OC)c(CSCC(=O)O)c3)cc2OC)cc1`: 43.7% (active). `COc1ccc(N(CC(=O)Nc2ccc(C)cc2C)S(=O)(=O)c2ccccc2[N+](=O)[O-])c(OC)c1`: the inhibition is 7.1%.

Regarding `CCOCCCNC(=O)C(NC(=O)Cc1c[nH]c2ccccc12)c1ccc(OC)cc1` (configuration not stated), the inhibition was -4.93%. On to `Nc1nc2c(ncn2[C@@H]2O[C@H](C(=O)N[C@H](Cc3ccccc3)C(=O)NCC3CCCCC3)[C@@H](O)[C@H]2O)c(=O)[nH]1`, for which the inhibition is 6.66%.

Consider `COc1cc(/C=C2/C(=O)NN(c3cccc(Cl)c3)C2=O)cc(Br)c1O`, for which the inhibition was 64% (active). For `Cc1ccccc1C(=O)N[C@H](C(=O)N1CCC[C@H]1C(=O)NCc1ccccc1)C(C)C`, the inhibition was 0.37%. On to `Cc1c(-c2ccccc2)n[nH]c1C(=O)N=Nc1c(O)[nH]c2ccccc12`, for which the inhibition is 36.8% (active). Turning to `CN1CCN(S(=O)(=O)c2cccc(C(=O)Nc3sccc3C#N)c2)CC1`, the inhibition is 44.6% (active). For `CCc1c(C)sc(NC(=O)c2cccs2)c1C(N)=O`, the inhibition is 5.17%. With `C/C(CC(=O)N1CCN(C=O)CC1)=N\NC(=O)c1ccc(Br)cc1`, the inhibition was 0.43%.

Take `O=C(O)C(=Cc1ccccc1[N+](=O)[O-])c1ccccc1`: the inhibition was -2.74%. The same measure for `Cc1ccc([C@@H]2CC(=O)[C@@H]3CN(S(=O)(=O)c4ccc(C)cc4)[C@H](c4ccccc4F)C[C@@H]3N2S(=O)(=O)c2ccc(Cl)cc2)cc1`: 9.69%; for `Cc1cc(NS(=O)(=O)c2ccc(NC(=O)CSc3nnc(-c4ccc(C(C)(C)C)cc4)n3Cc3ccco3)cc2)nc(C)n1`: 37% (active). For `Cc1oc2c(C)c3oc(=O)c(CC(=O)N[C@@H](CC(C)C)C(=O)N[C@@H](Cc4ccccc4)C(=O)O)c(C)c3cc2c1C` the value was 15.8%; for `Cc1cccc(C)c1NC(=O)C(c1cccc2ccccc12)n1c(=O)c(-c2ccco2)nc2ccccc21` (configuration not stated), 43.8% (active); for `COc1ccc(-c2cc(=O)oc3cc(OCC(=O)N(C)C4CCS(=O)(=O)C4)ccc23)cc1` (configuration not stated), -1.96%. Regarding `CSc1ccc(C=Nn2c(-c3ccc(F)cc3)n[nH]c2=S)cc1`, the inhibition was 45.4% (active).

With `O=C(O)c1ccc2c(c1)C(=O)N(c1ccc(/C=C/C(=O)c3ccccc3)cc1)C2=O`, the inhibition was 46.3% (active). For `Cc1ccc(S(=O)(=O)CCC(=O)OCC(=O)N(C)C2CCS(=O)(=O)C2)cc1` (configuration not stated) the value was 2.79%. For `C[C@@H]1CN([C@H](C)CO)S(=O)(=O)c2ccc(C#C[C@@H](C)O)cc2O[C@@H]1CN(C)Cc1ccc(-c2ccccc2)cc1`, the inhibition is 4.36%. Turning to `COC(=O)C1CN(CC(C)C)CCS(=O)(=O)N1Cc1ccc(F)cc1` (configuration not stated), the inhibition was -0.73%. For the compound `Cc1ccc(C(=O)COC(=O)c2cccc(N3C(=O)c4c(C)nc5ccccc5c4C3=O)c2)cc1C`, the inhibition was 8.76%. For `CCc1nnc(NC(=O)C2CCCN2S(=O)(=O)c2ccccc2)s1` (configuration not stated) the value was -1.9%; for `CC(=O)Nc1ccc(S(=O)(=O)Nc2ccc(-c3ccc4nnc(C)n4n3)cc2)cc1`, 6.21%; for `C[C@H](C(=O)N(C)c1ccccc1)[C@@H](O)c1ccc(Cl)cc1`, -1.76%.

Consider `CCCCCCc1cc2cc(-c3nnc(-c4cccc(OC)c4)o3)c(=O)oc2cc1O`, for which the inhibition was 0.83%.

For the compound `O=C(COc1ccccc1Cl)Nc1ccc(C(=O)c2ccc(C(=O)O)cc2)cc1`, the inhibition is 41.2% (active). For `O=C(COc1ccccc1)Nc1ccc(C(=O)N2CCCC2)cc1` the value was -1.86%. On to `COc1ccccc1Cc1c(-c2ccc(F)cc2)nc2ccc(C)cn12`, for which the inhibition is 6.12%. As for `CCc1ccc(N2CC(C(=O)Nc3ccc(S(=O)(=O)Nc4nccs4)cc3)CC2=O)cc1` (configuration not stated), the inhibition was 50.1% (active).

In the case of `CCOc1c(Br)cc(/C=C2\C(=O)N(CCC#N)N=C2C)cc1OC`, the inhibition was 16.2%.

One may read the inhibition as the relative decrease from the control value, in per cent.
